Rows were chosen to be rich in hits. Some 19% of all compounds tested hit in one or more screens of this group.
HT1080 IDH1KD tx: toxicity to HT-1080 IDH1 knockdown cells (counter line) | Potency, µM (series often up to 46.1 µM), for inactives: top-dose activity, negative = toxicity, most hits filed as cytotoxic | HT-1080 IDH1 knockdown viability, ATP luminescence, 48 h | AID 686971 | actives 2% (n = 360,000);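 further: potency means the concentration at half of the fitted maximal effect; 0% = DMSO wells and -100% = cell-free medium wells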
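Cytotoxicity counter-line: IDH1KD HT-1080, 48 h, CellTiter-Glo. Curves classed by r2, magnitude and activity.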
uPA generation: inhibitors of cell surface uPA generation | cell surface uPA generation assay, qHTS | Potency, µM (highest dose often 38.3 µM), for the others: top-dose activity change, negative = inhibition, actives largely listed as inhibitors | actives 0.31% (n = 330,000); active means well fitted inhibition curve with a large enough effect; inconclusive means small, poorly fitted or top-dose-only effect; inactive means no such curve, though single readings can be large or run the other way; tested in mouse RAW 264.7 cells; further: potency means the concentration at half of the fitted maximal effect; nearly all actives have a fitted effect of over 55% in size
IL-1B inflam inh: blocks inflammasome-driven IL-1 beta release. THP-1 LPS/ATP IL-1B secretion, AlphaLISA, 16 h; stronger effect = lower value. activity change, % at 57.5 µM. actives 4.7% (n = 360,000); in the data active means activity change below about -50%; inconclusive means mostly about -30% to -49%
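THP-1 cells pretreated 1 hr with compounds (up to 57.5 uM final), then stimulated with LPS (250 ng/mL final) plus ATP (1.25 mM final); secreted IL-1B measured by AlphaLISA after 16 hr, decreased signal indicating inhibition.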
TDP1 cell noCPT: qHTS for Inhibitors of human tyrosyl-DNA phosphodiesterase 1 (TDP1): qHTS in cells in absence of CPT. Potency, µM (highest dose often 46.2 µM), for the others: at the top dose activity change, negative = growth inhibition, actives largely listed as inhibitors. DT40 Tdp1-/- hTDP1 cells, no CPT, ATP luminescence, 48 h. actives 15% (n = 420,000); further: potency means the concentration at half of the fitted maximal effect; nearly all actives have a fitted effect of over 55% in size
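Cells were dispensed at 400 per well, compounds added by pin tool, plates incubated ≥48 hr at 37 °C, then CellTiter-Glo added for 30 min at room temperature before luminescence reading. Line: DT40 Tdp1-/- complemented with hTDP1; camptothecin omitted.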
HT1080NT lethal: kills 2HG-producing HT-1080-NT fibrosarcoma cells; HT-1080-NT fibrosarcoma viability, CellTiter-Glo ATP luminescence, 48 h; Potency, µM (doses to about 46.1 µM), inactives show at the highest dose activity, negative = less viability, hits mostly cytotoxic; actives 1.6% (n = 360,000); AID 686970;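 further: NT is the 2HG producing partner of a matched IDH1 knockdown line; potency means the concentration at half of the fitted maximal effect; 0% = DMSO-treated cells and -100% = media-only wells without cells; nearly all actives have a fitted effect of over 55% in size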
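Viability of the 2HG-overproducing fibrosarcoma line after 48 hours of compound exposure at 37 degrees C was determined by luminescence with CellTiter-Glo, and concentration-effect curves were then fitted and categorized.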
TDP1 cell CPT: growth inhibition of DT40 Tdp1-/-;hTDP1 cells with camptothecin (screen for TDP1 inhibitors); chicken DT40 Tdp1-/-;hTDP1 cells + 20 nM CPT, ATP luminescence, 48 h; Potency, µM (highest dose often 46.2 µM), inactives show at the highest dose activity change, negative = growth inhibition, hits mostly inhibitors; actives 12% (n = 420,000); AID 686979; further: potency means the concentration at half of the fitted maximal effect; nearly all actives have a fitted effect of over 55% in size
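Cell growth measured by CellTiter-Glo luminescence after a minimum 48 h, 37 C compound exposure with 20 nM CPT in Tdp1-knockout DT40 cells stably expressing hTDP1, seeded 400/well; qHTS titration format.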
* = called active by the depositor; ? = inconclusive; nt = not tested or not shown; [ ] = another dose, or the depositor's remark. Unless noted, the call rests on the fitted dose curve; in most records, active means well fitted curve in the direction sought with a large enough effect; inconclusive means small, poorly fitted or top-dose-only effect, or another doubt; inactive means no such curve, though single readings can be large; an effect the other way counts as inactive or inconclusive. Unless noted, on the % scale 0 is the no-effect control and ±100 the full control effect.

SMILES | HT1080 IDH1KD tx | uPA generation | IL-1B inflam inh | TDP1 cell noCPT | HT1080NT lethal | TDP1 cell CPT
CCOC(=O)c1c(NC(C)=O)c2c3c(sc2n1Cc1cc(C)ccc1C)CCCC3 | nt | nt | nt | ? | nt | 5.8µM*
COC(=O)N/N=C/c1cn(CC(C)COc2ccccc2)c2ccccc12 (stereo not drawn) | -15% | -4% | -22 | 23µM* | 1% | ?
Cc1ccc(N/C(N)=N/c2nc(C)cc(C)n2)cc1 | 1% | -3% | -18 | 21µM* | 1% | 15µM*
CC(Nc1nc(-c2ccc(F)cc2)cs1)c1nc2cc(C(F)(F)F)ccc2n1CCOCCO (stereo not drawn) | 3% | 19% | 1 | ? | 10% | ?
O=C(c1ccc(Cl)cc1)n1nc(-c2ccccc2)nc1NCc1ccco1 | nt | nt | nt | -5% | nt | -1%
O=S(=O)(CCN1C=CC(C(F)(F)F)=NCC1)c1ccc(Cl)cc1Cl | 1% | -11% | -68* | -23% | -2% | -6%
COc1ccc(-c2n[nH]nc2C2=CC(=O)CC(C)(C)C2)cc1 | -11% | nt | -2 | ? | -12% | ?
COc1ccc(OC)c(C(=O)N2CCOc3ccc(C(C)(O)CN(C)C)cc3C2)c1 (stereo not drawn) | nt | nt | nt | -11% | nt | 9%[9.04 µM]
Fc1ccc(C(CCNCc2ccccn2)c2ccc(Cl)cc2)cc1 (stereo not drawn) | 21µM* | -8% | -90* | 18µM* | 18µM* | ?
Cc1cc(C(O)c2ncc(-c3ccccc3C)[nH]2)ccc1F (stereo not drawn) | 3% | nt | -3 | ? | 0% | ?
CC1(C(=O)NS(=O)(=O)c2ccc(Cl)cc2)CCN1C(=O)Cc1ccsc1 (stereo not drawn) | 0% | nt | 17 | -14% | 22% | -18%
Cc1ccsc1/C=N/NC(=O)c1cc(-c2ccncc2)nc2ccccc12 | 0.92µM* | -14% | -10 | 0.58µM* | ? | 0.58µM*
Cc1ccc(C)c(CSc2nnc(C)c(=O)n2N)c1 | -2% | -6% | 13 | -4% | -5% | 12%
CNC(=O)COc1ccc(S(=O)(=O)N2CCCC2)cc1 | -6% | 6% | 9 | ? | -1% | 29µM*
Cc1ccc(NC(=O)CSc2nc3c(c(=O)[nH]2)CN(Cc2ccc(F)cc2)CC3)cc1C | 3% | -1% | -1 | ? | 2% | ?
O=C1C=CC(O)(c2cc(=O)c3c(O)cc(O)cc3o2)C=C1 | 7.3µM* | 36% | -104* | 0.52µM* | 7.3µM* | 0.37µM*
COc1ccc(N=Cc2ccc(N(CCC#N)CCC#N)cc2)cc1 | 7% | -4% | 2 | -19% | ? | 5%
COc1ccc(OC)c(-c2cc(Cl)c3c(c2)CC(CNC(=O)c2coc4c2C(=O)CCC4)O3)c1 (stereo not drawn) | nt | nt | nt | -15% | nt | 15%[9.04 µM]
O=C(c1ccc(Cl)cc1[N+](=O)[O-])N1CCN(c2ccccn2)CC1 | 2% | -4% | -2 | -3% | 5% | -6%
Cc1ccc(C(=O)/C=C/c2ccc(Br)cc2)o1 | -9% | -15% | -57* | 23µM* | -22% | ?
N#Cc1ccccc1NC(=O)CC1CCCCC1 | -3% | -3% | 12 | 0% | 3% | -16%
O=c1cc(-c2ccc(O)cc2)oc2ccc3ccccc3c12 | ? | 0.89µM* | -22 | 16µM* | ? | ?
O=C(Nc1nnc(C2CC2)o1)c1ccc(S(=O)(=O)N2CCCc3ccccc32)cc1 | ? | 6.3µM* | 28 | ? | ? | 4.6µM*
CCOC(=O)N1CCC(NC(=O)c2cc3cc4cc(OC)ccc4nc3o2)CC1 | -27% | -6% | ? | 21µM* | -5% | ?
CCc1nc2ccc(C(=O)Nc3cccc(OCC(=O)N(C)C)c3)cn2c1N(C)Cc1cc2ccccc2s1 | ? | nt | -17 | 16µM* | ? | 16µM*
SMILES | HT1080 IDH1KD tx | uPA generation | IL-1B inflam inh | TDP1 cell noCPT | HT1080NT lethal | TDP1 cell CPT
C[C@H](NC(=O)c1ccccc1)C(=O)Nc1nc(-c2ccccn2)cs1 | -15% | 6% | 94 | ? | -3% | 26µM*
CCOc1ccc(CCN2C(=O)C(=O)N([C@@H](CC(C)C)CN3CCC[C@H]3CN3C(=O)C(=O)NC[C@@H]3Cc3ccccc3)C[C@@H]2Cc2ccccc2)cc1 | ? | nt | ? | 16µM* | ? | 16µM*
CCC(=O)/C=C1/Sc2ccccc2N1CC | 0% | -2% | -2 | ? | -2% | ?
Cc1cc(C)nc(N2C(=O)CC(Cc3ccc(Cl)cc3)C2=O)n1 (stereo not drawn) | 1% | nt | 8 | -7% | 1% | 22%
O=C(NCCC1=CCCCC1)c1ccc(=O)oc1 | ? | -4% | -27 | -4% | 11% | ?
Cc1ccc[n+](C(C)C(=O)c2ccc(-c3ccccc3)cc2)c1 (stereo not drawn) | -15% | -11% | ? | 5.2µM* | ? | 4.1µM*
O=C1CCCCN1CCCC(=O)N1CCCC(Nc2ccc(F)c(F)c2)C1 (stereo not drawn) | -1% | 15% | -5 | 3% | 0% | -20%
O=C1CCC[C@@H]2Cc3nc4cc5c(cc4cc3[C@@H]3CCN1[C@H]23)OCO5 | -1% | ? | -10 | 16µM* | 0% | 18µM*
CCOC(=O)CSc1nc2cc(C)cc(C)c2cc1C#N | 6% | 1% | 0 | ? | 14% | -23%
Cn1c(=O)c2[nH]c(CCCCCCCCc3nc4ccccc4[nH]3)nc2n(C)c1=O | -16% | -5% | -60* | 5.2µM* | ? | 7.3µM*
COc1ccccc1CNC(=O)CCC(=O)N1Cc2cccc(OC)c2Oc2ncccc21 | 5% | -8% | 1 | -10% | 2% | 7%
CC(C)(C)c1ccc(S(=O)(=O)N2CCN(c3nc(-c4ccccc4)nc4ccccc34)CC2)cc1 | nt | nt | nt | -23% | nt | -19%
O=c1c(-c2cccc(Cl)c2)nc2cncnc2n1Cc1ccc(F)cc1 | nt | nt | nt | -21% | nt | 1%
COc1cc(C2CC(=O)Oc3c(C(CCN4CCCC(C)C4)c4ccc(N(C)C)cc4)c(OC)cc(OC)c32)cc(OC)c1OC (stereo not drawn) | -1% | -13% | ? | -29% | -6% | -29%
CCCNC(=S)N1CCC(C(=O)c2ccc(F)cc2)CC1 | -23% | -10% | -9 | 16µM* | 0% | 15µM*
COc1ccccc1CNC(=O)CCCn1c(=O)c2cccn2c2ccccc21 | nt | nt | nt | 29µM* | nt | ?
COc1ccc(N(CC(=O)N/N=C(\C)CCc2ccccc2)S(=O)(=O)c2ccc(C)cc2)cc1 | 4% | 6% | -19 | 6% | -11% | 2%

High-throughput results deposited in PubChem by National Center for Advancing Translational Sciences (NCATS).
